This is an account of results in PubChem BioAssay (EPA / NIEHS).

Records with an inconclusive call do not appear. Active and inactive are the calls of the source. How the source made its calls: active means hit-call score of the fitted dose curve at least 0.9, where 1 is the maximum; inconclusive means response in the unintended direction; inactive means score below 0.9.

Assay [1] deals with Glycogen synthase kinase-3 beta (Homo sapiens) (UniProt P49841). The assay can be described thus: NVS_ENZ_hGSK3b: NovaScreen (NVS) Enzymatic Assay for human Glycogen Synthase Kinase-3 beta (GSK3b) (AID 2283165). The gist of the method:
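Recombinant enzyme with specific fluorescent substrate, 1 h, product separated by electrophoretic mobility shift. Primary duplicate screen at 25 uM; actives (e.g. 30% inhibition) followed in singleton concentration-response to 50 uM. Signal loss fitted versus DMSO.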

For assay [2], the target named is human Ephrin type-B Receptor 2 (EphB2), EPHB2 (gene 2048) (UniProt P29323). The assay can be described thus: NVS_ENZ_hEphB2: NovaScreen (NVS) Enzymatic Assay for human Ephrin type-B Receptor 2 (EphB2) (AID 2283156). The gist of the method: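 Compounds were first tested in duplicate at 25 uM, with hits rerun singly in concentration series up to 50 uM. Enzyme activity on fluorescent substrate was read at 1 h by mobility-shift separation, scored as signal loss relative to DMSO.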

For assay [3], the target named is human FYN Proto-Oncogene, Src family Tyrosine Kinase (Fyn), FYN (gene 2534) (UniProt P06241). The assay can be described thus: NVS_ENZ_hFyn: NovaScreen (NVS) Enzymatic Assay for human FYN Proto-Oncogene, Src family Tyrosine Kinase (Fyn) (AID 2283161). Put shortly: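 Cell-free kinase activity read by fluorescence after mobility-shift separation of substrate and product, 1 h post-dose. Initial single concentration 25 uM in duplicate, then concentration-response follow-up; DMSO baseline.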

Assay [4] deals with human Matrix Metalloproteinase-1 (MMP1), MMP1 (gene 4312) (UniProt P03956). The assay can be described thus: NVS_ENZ_hMMP1: NovaScreen (NVS) Enzymatic Assay for human Matrix Metalloproteinase-1 (MMP1) (AID 2283181). Put shortly:
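Cell-free fluorescent substrate assay of human MMP1, read after 1 h. A single 25 uM duplicate screen was followed by concentration series to a maximum of 50 uM for actives meeting threshold; inhibition analysed against DMSO baseline.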

Assay [5] deals with human Matrix Metalloproteinase-7 (MMP7), MMP7 (gene 4316) (UniProt P09237). The assay can be described thus: NVS_ENZ_hMMP7: NovaScreen (NVS) Enzymatic Assay for human Matrix Metalloproteinase-7 (MMP7) (AID 2283183). Put shortly:
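Compounds first tested at 25 uM in duplicate, then at up to 50 uM in concentration series if active. Protease activity measured by fluorescence intensity 1 h after dosing, with fitting relative to DMSO.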

For assay [6], the target named is human Janus Kinase 2 (Jak2), JAK2 (gene 3717) (UniProt O60674). The assay can be described thus: NVS_ENZ_hJak2: NovaScreen (NVS) Enzymatic Assay for human Janus Kinase 2 (Jak2) (AID 2283169). The gist of the method: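 Single-point duplicate screen at 25 uM, with hits run in concentration series to a 50 uM top dose. Substrate-product separation by mobility shift with fluorescence detection, 1 h post-dosing; DMSO baseline.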

In assay [7] the target is human Elastase, ELANE (gene 1991) (UniProt P08246). The assay can be described thus: NVS_ENZ_hElastase: NovaScreen (NVS) Enzymatic Assay for human Elastase (AID 2283153). The gist of the method:
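Concentration-response to 50 uM max, run singly for chemicals passing a threshold (e.g., 30% inhibition) in a duplicate 25 uM single-point screen. Neutrophil-derived human elastase, absorbance read-out of enzyme activity at 1.5 h; DMSO baseline.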

Assay [8] addresses human Mitogen-Activated Protein Kinase 1 (MAPK 1), MAPK1 (gene 5594) (UniProt P28482). The assay can be described thus: NVS_ENZ_hMAPK1: NovaScreen (NVS) Enzymatic Assay for human Mitogen-Activated Protein Kinase 1 (MAPK 1) (AID 2283175). Put shortly:
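Cell-free recombinant human MAPK1 enzymatic assay, fluorescence/electrophoretic mobility shift read at 1 h; loss of signal vs DMSO. Primary screen in duplicate at 25 uM; actives (e.g. ≥30% inhibition) run as concentration-response up to 50 uM.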

For assay [9], the target named is Histone deacetylase 3 (Homo sapiens) (UniProt O15379). The assay can be described thus: NVS_ENZ_hHDAC3: NovaScreen (NVS) Enzymatic Assay for human Histone Deacetylase 3 (HDAC3) (AID 2283163). Put shortly: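 Cell-free enzyme format: loss of fluorescent product after mobility-shift separation, 1 h incubation, recombinant human HDAC3. Single 25 uM duplicate screen first, then concentration series to a 50 uM top for hits; DMSO as baseline.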

Assay [10] has as its target Protein deacetylase HDAC6 (Homo sapiens) (UniProt Q9UBN7). The assay can be described thus: NVS_ENZ_hHDAC6: NovaScreen (NVS) Enzymatic Assay for human Histone Deacetylase 6 (HDAC6) (AID 2283164). Put shortly: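 Concentration-response runs up to 50 uM followed a duplicate 25 uM single-point screen. Deacetylase activity of recombinant human HDAC6 read by fluorescence after 1 h, with mobility-shift separation of substrate and product; DMSO as baseline.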

The target of assay [11] is human Ephrin type-B Receptor 1 (EphB1), EPHB1 (gene 2047) (UniProt P54762). The assay can be described thus: NVS_ENZ_hEphB1: NovaScreen (NVS) Enzymatic Assay for human Ephrin type-B Receptor 1 (EphB1) (AID 2283154). The gist of the method: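 Recombinant EphB1 activity read by fluorescence after mobility-shift separation of product from substrate, 1 h post-dosing. Compounds screened in duplicate at 25 uM; inhibition scored as signal loss relative to DMSO.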

Assay [12] addresses human Esterase Plasma (ES), BCHE (gene 590) (UniProt P06276). The assay can be described thus: NVS_ENZ_hES: NovaScreen (NVS) Enzymatic Assay for human Esterase Plasma (ES) (AID 2283157). The gist of the method:
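Primary single-concentration screen at 25 uM in duplicate, then concentration-response to a 50 uM top dose. Human plasma esterase activity detected colorimetrically after 0.25 h incubation, with DMSO as baseline.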

For assay [13], the target named is human Ephrin type-A Receptor 1 (EphA1), EPHA1 (gene 2041) (UniProt P21709). The assay can be described thus: NVS_ENZ_hEphA1: NovaScreen (NVS) Enzymatic Assay for human Ephrin type-A Receptor 1 (EphA1) (AID 2283158).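 Further: activity is signal loss versus DMSO meaning EphA1 kinase inhibition.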 Put shortly: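 Chemicals first tested in duplicate at 25 uM against recombinant EphA1 with a fluorescent substrate; those passing threshold went to singleton dose-response topping at 50 uM. Activity read 1 h later as mobility-shift fluorescence, loss of signal relative to DMSO.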

The target in assay [14] is Mitogen-activated protein kinase 3 (Homo sapiens) (UniProt P27361). The assay can be described thus: NVS_ENZ_hMAPK3: NovaScreen (NVS) Enzymatic Assay for human Mitogen-Activated Protein Kinase 3 (MAPK 3) (AID 2283177). Put shortly:
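Chemicals were first tested in duplicate at 25 uM, with hits re-run as concentration series (max 50 uM). Recombinant enzyme activity, measured 1 h post-dose in a cell-free format, was read by fluorescence/mobility shift relative to DMSO.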

The target in assay [15] is human Ephrin type-A Receptor 2 (EphA2), EPHA2 (gene 1969) (UniProt P29317). The assay can be described thus: NVS_ENZ_hEphA2: NovaScreen (NVS) Enzymatic Assay for human Ephrin type-A Receptor 2 (EphA2) (AID 2283155). Put shortly: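 Enzyme activity of recombinant EphA2 read by fluorescence after mobility-shift separation, 1 h after dosing. Chemicals first tested at 25 uM (duplicate); those passing threshold run as concentration series, top 50 uM, single replicate, relative to DMSO.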

Assay [16] has as its target human MET Proto-Oncogene, Receptor Tyrosine Kinase (MET), MET (gene 4233) (UniProt P08581). The assay can be described thus: NVS_ENZ_hMet: NovaScreen (NVS) Enzymatic Assay for human MET Proto-Oncogene, Receptor Tyrosine Kinase (MET) (AID 2283180). Put shortly:
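Hits from a 25 uM duplicate screen were retested in concentration series up to 50 uM. Enzyme activity was measured by fluorescence after electrophoretic separation of product from substrate, 1 h after compound addition, relative to DMSO.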

Assay [17] concerns the target human c-Jun N-terminal Kinases (JNK2), MAPK9 (gene 5601) (UniProt P45984). The assay can be described thus: NVS_ENZ_hJNK2: NovaScreen (NVS) Enzymatic Assay for human c-Jun N-terminal Kinases (JNK2) (AID 2283171). Put shortly:
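Chemicals first tested in duplicate at 25 uM, then in singleton concentration series up to 50 uM, against extracted JNK2 enzyme. Activity loss read by fluorescence with mobility-shift separation 1 h post-dose; DMSO baseline.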

Assay [18] deals with human MAP Kinase-Activated Protein Kinase 2 (MAPKAPK2), MAPKAPK2 (gene 9261) (UniProt P49137). The assay can be described thus: NVS_ENZ_hMAPKAPK2: NovaScreen (NVS) Enzymatic Assay for human MAP Kinase-Activated Protein Kinase 2 (MAPKAPK2) (AID 2283178). Put shortly: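 Chemicals screened in duplicate at 25 uM, then to 50 uM top concentration in concentration-response, against recombinant human MAPKAPK2; substrate conversion read 1 hr post-dosing by fluorescence after electrophoretic mobility-shift separation, loss-of-signal relative to DMSO.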

human Ephrin type-A Receptor 1 (EphA1), EPHA1 (gene 2041), sequence (P21709 whole entry, looked up): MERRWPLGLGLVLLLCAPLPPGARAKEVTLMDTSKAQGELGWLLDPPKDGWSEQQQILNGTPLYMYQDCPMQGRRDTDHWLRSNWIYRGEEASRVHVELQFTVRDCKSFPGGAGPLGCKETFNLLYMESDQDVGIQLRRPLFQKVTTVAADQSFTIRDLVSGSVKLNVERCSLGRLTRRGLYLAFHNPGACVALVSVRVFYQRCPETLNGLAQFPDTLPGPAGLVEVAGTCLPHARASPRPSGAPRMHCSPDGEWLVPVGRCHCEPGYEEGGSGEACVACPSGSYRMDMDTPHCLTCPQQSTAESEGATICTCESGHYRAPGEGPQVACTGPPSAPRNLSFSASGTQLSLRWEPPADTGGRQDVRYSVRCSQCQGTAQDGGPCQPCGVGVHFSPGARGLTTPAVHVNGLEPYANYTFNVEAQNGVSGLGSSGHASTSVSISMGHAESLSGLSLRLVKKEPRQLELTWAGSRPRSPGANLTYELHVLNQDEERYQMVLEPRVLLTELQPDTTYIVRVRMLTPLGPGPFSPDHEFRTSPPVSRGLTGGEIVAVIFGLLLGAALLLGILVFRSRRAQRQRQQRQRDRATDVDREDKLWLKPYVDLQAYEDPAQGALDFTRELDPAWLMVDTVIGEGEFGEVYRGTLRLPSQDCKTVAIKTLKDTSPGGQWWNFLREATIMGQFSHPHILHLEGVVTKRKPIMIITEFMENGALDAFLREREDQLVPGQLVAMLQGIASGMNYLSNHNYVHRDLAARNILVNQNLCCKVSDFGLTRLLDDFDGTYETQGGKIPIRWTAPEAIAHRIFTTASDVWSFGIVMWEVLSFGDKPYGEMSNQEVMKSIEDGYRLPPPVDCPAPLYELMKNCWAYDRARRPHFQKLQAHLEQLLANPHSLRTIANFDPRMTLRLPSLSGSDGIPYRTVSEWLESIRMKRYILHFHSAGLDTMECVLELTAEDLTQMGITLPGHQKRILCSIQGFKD
Histone deacetylase 3 (Homo sapiens), sequence (O15379 whole entry, looked up): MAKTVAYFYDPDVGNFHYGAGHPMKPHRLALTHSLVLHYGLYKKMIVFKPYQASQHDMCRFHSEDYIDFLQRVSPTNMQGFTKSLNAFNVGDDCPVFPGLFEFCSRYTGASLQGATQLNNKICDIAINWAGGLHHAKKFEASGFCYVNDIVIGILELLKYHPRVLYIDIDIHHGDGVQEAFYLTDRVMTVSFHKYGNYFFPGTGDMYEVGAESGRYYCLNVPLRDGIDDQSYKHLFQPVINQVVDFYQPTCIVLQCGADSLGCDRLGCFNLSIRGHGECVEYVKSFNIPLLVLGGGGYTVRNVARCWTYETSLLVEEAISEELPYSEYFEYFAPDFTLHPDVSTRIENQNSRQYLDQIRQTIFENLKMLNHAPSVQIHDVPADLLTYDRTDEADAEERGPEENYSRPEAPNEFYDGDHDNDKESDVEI
Glycogen synthase kinase-3 beta (Homo sapiens), sequence (P49841 whole entry, looked up): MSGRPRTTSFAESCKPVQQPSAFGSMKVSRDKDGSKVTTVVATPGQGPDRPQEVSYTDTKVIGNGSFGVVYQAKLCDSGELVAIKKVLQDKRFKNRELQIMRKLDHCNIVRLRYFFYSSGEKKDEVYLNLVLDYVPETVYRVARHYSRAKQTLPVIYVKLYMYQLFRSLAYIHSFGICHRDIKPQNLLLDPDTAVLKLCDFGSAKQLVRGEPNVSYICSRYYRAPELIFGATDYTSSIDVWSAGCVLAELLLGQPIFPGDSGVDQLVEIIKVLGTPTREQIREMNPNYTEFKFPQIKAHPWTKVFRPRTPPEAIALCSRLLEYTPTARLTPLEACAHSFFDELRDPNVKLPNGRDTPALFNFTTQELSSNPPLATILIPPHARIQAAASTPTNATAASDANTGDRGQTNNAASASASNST
Mitogen-activated protein kinase 3 (Homo sapiens), sequence (P27361 whole entry, looked up): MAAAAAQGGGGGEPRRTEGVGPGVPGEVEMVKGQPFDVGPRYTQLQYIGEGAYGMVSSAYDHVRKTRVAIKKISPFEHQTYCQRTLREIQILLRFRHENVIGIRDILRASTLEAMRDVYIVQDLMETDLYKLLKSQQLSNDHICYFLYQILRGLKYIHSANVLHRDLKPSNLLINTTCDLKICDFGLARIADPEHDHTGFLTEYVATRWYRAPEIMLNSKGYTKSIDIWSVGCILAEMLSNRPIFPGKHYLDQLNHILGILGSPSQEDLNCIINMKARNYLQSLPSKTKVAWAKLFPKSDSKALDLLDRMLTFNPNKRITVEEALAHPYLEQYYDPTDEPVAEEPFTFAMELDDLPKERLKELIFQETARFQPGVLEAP
human Janus Kinase 2 (Jak2), JAK2 (gene 3717), sequence (O60674 whole entry, looked up): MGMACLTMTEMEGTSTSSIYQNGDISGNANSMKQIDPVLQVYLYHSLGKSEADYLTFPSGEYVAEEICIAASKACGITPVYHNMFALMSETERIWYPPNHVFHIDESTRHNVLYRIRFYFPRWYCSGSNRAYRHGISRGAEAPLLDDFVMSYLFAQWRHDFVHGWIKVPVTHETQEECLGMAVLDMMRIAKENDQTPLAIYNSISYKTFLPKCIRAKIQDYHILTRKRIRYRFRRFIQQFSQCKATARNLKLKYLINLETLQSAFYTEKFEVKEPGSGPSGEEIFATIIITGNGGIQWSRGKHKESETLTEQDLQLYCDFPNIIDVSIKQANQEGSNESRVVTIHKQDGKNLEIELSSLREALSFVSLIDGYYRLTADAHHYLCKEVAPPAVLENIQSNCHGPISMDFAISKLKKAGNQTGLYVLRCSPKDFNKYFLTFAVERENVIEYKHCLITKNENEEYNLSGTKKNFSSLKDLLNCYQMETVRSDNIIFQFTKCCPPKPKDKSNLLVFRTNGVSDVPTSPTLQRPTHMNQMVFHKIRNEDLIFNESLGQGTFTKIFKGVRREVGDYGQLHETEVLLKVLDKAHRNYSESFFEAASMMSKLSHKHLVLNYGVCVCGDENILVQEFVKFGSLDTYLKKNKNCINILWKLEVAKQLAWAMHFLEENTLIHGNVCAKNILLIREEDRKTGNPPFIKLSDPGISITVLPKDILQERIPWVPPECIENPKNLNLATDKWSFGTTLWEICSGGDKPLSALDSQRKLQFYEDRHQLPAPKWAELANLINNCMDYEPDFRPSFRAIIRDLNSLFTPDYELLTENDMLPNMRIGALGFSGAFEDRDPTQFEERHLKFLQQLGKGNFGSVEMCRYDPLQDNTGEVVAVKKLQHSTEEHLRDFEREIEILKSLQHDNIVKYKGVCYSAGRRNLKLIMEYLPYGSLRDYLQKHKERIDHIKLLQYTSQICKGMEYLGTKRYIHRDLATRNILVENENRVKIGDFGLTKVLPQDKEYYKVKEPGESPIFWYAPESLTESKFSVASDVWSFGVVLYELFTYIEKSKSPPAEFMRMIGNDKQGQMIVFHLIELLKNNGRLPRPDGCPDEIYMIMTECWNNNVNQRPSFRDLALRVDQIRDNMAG
human c-Jun N-terminal Kinases (JNK2), MAPK9 (gene 5601), sequence (P45984 whole entry, looked up): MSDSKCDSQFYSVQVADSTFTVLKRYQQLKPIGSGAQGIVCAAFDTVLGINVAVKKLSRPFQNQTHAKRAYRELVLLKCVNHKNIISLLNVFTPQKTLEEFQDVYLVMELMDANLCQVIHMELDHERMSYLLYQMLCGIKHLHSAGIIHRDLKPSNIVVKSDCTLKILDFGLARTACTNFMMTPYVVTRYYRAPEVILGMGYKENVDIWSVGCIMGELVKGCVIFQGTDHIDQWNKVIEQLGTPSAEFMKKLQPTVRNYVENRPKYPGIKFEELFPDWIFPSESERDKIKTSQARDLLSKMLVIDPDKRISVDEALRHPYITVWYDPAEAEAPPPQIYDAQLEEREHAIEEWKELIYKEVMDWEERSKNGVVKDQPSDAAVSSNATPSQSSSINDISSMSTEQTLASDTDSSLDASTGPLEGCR
human FYN Proto-Oncogene, Src family Tyrosine Kinase (Fyn), FYN (gene 2534), sequence (P06241 whole entry, looked up): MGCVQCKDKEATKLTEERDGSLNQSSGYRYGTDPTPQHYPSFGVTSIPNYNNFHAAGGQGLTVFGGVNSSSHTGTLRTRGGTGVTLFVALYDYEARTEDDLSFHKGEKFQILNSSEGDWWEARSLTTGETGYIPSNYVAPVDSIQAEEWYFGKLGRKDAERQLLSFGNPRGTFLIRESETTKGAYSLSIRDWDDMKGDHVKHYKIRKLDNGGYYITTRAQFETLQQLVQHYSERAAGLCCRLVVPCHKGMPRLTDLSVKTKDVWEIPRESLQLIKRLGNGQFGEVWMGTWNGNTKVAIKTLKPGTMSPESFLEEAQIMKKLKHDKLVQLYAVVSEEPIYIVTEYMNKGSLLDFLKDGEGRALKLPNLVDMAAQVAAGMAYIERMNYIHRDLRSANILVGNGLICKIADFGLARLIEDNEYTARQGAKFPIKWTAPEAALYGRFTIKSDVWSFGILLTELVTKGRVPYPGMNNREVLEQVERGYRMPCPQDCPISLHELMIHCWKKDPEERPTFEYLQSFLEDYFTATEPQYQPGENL
human Esterase Plasma (ES), BCHE (gene 590), sequence (P06276 whole entry, looked up): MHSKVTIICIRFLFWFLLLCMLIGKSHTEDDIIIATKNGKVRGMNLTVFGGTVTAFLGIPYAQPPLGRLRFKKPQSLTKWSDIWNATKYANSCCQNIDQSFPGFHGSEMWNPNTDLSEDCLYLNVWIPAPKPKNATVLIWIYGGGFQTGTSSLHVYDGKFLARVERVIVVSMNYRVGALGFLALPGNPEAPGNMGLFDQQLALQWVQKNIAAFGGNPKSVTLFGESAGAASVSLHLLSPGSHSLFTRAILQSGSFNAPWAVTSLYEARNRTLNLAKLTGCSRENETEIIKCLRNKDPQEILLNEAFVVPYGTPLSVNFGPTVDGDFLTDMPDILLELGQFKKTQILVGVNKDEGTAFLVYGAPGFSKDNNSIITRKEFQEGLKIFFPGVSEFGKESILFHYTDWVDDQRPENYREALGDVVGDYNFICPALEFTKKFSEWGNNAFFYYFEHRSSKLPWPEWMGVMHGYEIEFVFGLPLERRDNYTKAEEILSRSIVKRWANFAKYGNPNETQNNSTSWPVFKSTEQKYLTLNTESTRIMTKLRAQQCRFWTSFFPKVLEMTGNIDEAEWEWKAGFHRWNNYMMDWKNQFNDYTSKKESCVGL

Turning to `Cc1cc(O)ccc1Cl`, the compound was classed as inactive in assay [1].
As usually defined, the AC50 is the concentration at which the activity in the assay is half-maximal. Regarding `Oc1ccc(C(c2ccc(O)cc2)(C(F)(F)F)C(F)(F)F)cc1`, the compound was called inactive in assay [2], in assay [3] and in assay [5]. In addition, the AC50 in assay [4] is 5.26 µM (active).
On to `COc1ccc(O)c(C(C)(C)C)c1`, for which the compound was called inactive in assay [1].
Consider `Clc1ccc(C(c2ccccc2Cl)C(Cl)(Cl)Cl)cc1` (centres undefined), for which, in assay [6], the compound was classed as inactive.
On to `NS(=O)(=O)C(F)(F)C(F)(F)C(F)(F)C(F)(F)C(F)(F)C(F)(F)C(F)(F)C(F)(F)F`, for which the result in assay [7] was inactive.
In the case of `CCNc1nc(NC(C)C)nc(SC)n1`, the call in assay [8] was inactive.
Turning to `c1cc2ccc3cccc4ccc(c1)c2c34`, the compound was called inactive in assay [9] and in assay [10].
For the compound `Cc1ccccc1CO[C@@H]1C[C@@]2(C(C)C)CC[C@]1(C)O2`, the compound was classed as inactive in assay [11]. Also, in assay [12], the AC50 is 9.07 µM (active).
Take `Cc1cccc([N+](=O)[O-])c1`: the compound was called inactive in [13] and in assay [14].
Turning to `O=NN(c1ccccc1)c1ccccc1`, the call in assay [4] was inactive.
Regarding `Cc1cc2c3c(c1)C(c1ccccc1)=N[C@@H](NC(=O)c1ccncc1)C(=O)N3CC2`, the call in assay [6] was inactive.
As to `O=C(NC(=O)c1c(F)cccc1F)Nc1cc(Cl)c(OC(F)(F)C(F)F)c(Cl)c1`, the compound was classed as inactive in assay [15] and in [13].
For the compound `Cc1ccc(O)c(C)c1`, the result in assay [1] and in [16] was inactive.
`Cc1cccc(C)c1N`: the outcome in assay [14] was inactive.
As to `Clc1ccc(Cl)cc1`, the compound was classed as inactive in [1].
Regarding `CC(C)C(=O)OCC(C)(C)C(OC(=O)C(C)C)C(C)C` (centres undefined), the call in assay [1], in assay [6], in [17], in [14] and in assay [18] was inactive.
For the compound `CC1=C2C[C@H]3[C@@H](CC=C4C[C@@H](O)CC[C@@]43C)[C@@H]2CC[C@]12O[C@@H]1C[C@H](C)CN[C@H]1[C@H]2C`, in [12], the AC50 is 12.5 µM (active). In addition, the call in assay [13], in assay [3], in [9], in assay [10], in [1] and in assay [17] was inactive. Further, the compound was called inactive in assay [14], in [18] and in assay [16].
With `Nn1cnnc1`, the outcome in [9] was inactive.
